From PubChem BioAssay (NCATS)
Values joined by “and” are separate entries in the source; they are usually repeats but may differ in a detail not shown here. Equal entries are not always repeated. Results filed as inconclusive are left out. A call without a number means that no potency is given here. Active and inactive are the calls of the source. Unless noted, calls follow the shape of the dose curve; as a rule, active = well fitted curve in the direction sought with a large enough effect; inconclusive = small, poorly fitted or top-dose-only effect, or another doubt; inactive = no such curve, though single readings can be large; an effect the other way counts as inactive or inconclusive.

Columns and labels:
[1] = Cell Viability - SH-SY5Y (AID 544); conditions: SH-SY5Y neuroblastoma cell viability; viability change, negative = cytotoxic: at 92.2 µM (top of the series); also: nearly all actives have a fitted effect of over 55% in size
Outline: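 Human neuroblastoma SH-SY5Y cells (1500/well) in complete medium were exposed to compounds for 40 hr at 37 °C; intracellular ATP was then quantified by CellTiter-Glo luminescence after 20 min at room temperature. AC50 came from Hill-equation concentration-response fits.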

[2] = Cellular Toxicity (caspase-3) Jurkat (AID 655); conditions: Jurkat caspase-3 activation, luminescence; caspase-3 activation: at 92.2 µM (top of the series), DMSO = 0%, tamoxifen = 100%;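 also: cells exposed to compound for 16 h at 37 °C before reading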
Outline: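 5000 Jurkat cells/well; compound 16 hr, 37 °C; Caspase-Glo 3/7 added, 20 min RT; luminescence read. Norm: DMSO = 0%, tamoxifen 100 uM = 100%. AC50, Hill model.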

[3] = MultiTox-Fluor Cytotoxicity Assay - LYMP1-003 - Live Cells (AID 962);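 also: cytotoxic hits lower the live-cell protease signal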
Outline: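 LYMP1-003 human lymphoblastoid cells (2500/well) in complete medium were preincubated 5 hr at 37 C, then exposed to compounds for 16 hr at 37 C. Live-cell protease cleavage of GF-AFC read by fluorescence (Ex/Em 405/510); AC50 from Hill fits.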

[4] = Cell Viability - LYMP1-003 - Assay at 24 hr (AID 963)
Outline: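 Human lymphoblastoid LYMP1-003 cells (2500/well) were rested 5 hr at 37 C, then exposed to compounds in complete medium for 24 hr at 37 C. Cellular ATP was quantified by CellTiter-Glo luminescence, and AC50 values came from Hill fits of concentration-response data.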

[5] = Cell Viability - LYMP1-003 - Assay at 40 hr (AID 964); also: nearly all actives have a fitted effect of over 60% in size
Outline: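 Human lymphoblastoid LYMP1-003 cells, 2500/well in complete medium, rested 5 hr at 37 C, then exposed to compounds for 40 hr at 37 C. Viability read as intracellular ATP by CellTiter-Glo luminescence; AC50 from Hill fits of concentration-response data.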

[6] = Cell Viability - LYMP2-003 (AID 965);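 also: cells exposed to compounds for 24 h before reading; nearly all actives have a fitted effect of over 50% in size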
Outline: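 Seed 2500 lymphoblastoid cells/well; incubate 5 hr, 37 C; add compounds; incubate 24 hr, 37 C; add CellTiter-Glo, 30 min RT; read luminescence. AC50 from Hill fit.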

[7] = Cell Viability - LYMP2-004 (AID 966); also: nearly all actives have a fitted effect of over 65% in size
Outline: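 Human lymphoblastoid cells (2500/well) in complete medium were treated with compounds for 24 hr at 37 C, then intracellular ATP was measured by CellTiter-Glo luminescence. AC50 values came from Hill-equation fits of concentration-response data.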

[8] = Cell Viability - LYMP2-017 (AID 972); also: nearly all actives have a fitted effect of over 55% in size
Outline: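 Human lymphoblastoid cells (2500/well) were seeded in complete medium, held 5 hr at 37 C, then exposed to compounds for 24 hr at 37 C. Intracellular ATP was read by CellTiter-Glo luminescence after 30 min at room temperature, with AC50 values from Hill-equation fits.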

[9] = Cell Viability - LYMP2-019 (AID 973); also: nearly all actives have a fitted effect of over 55% in size
Outline: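 Human lymphoblastoid cells were seeded at 2500 cells/well, preincubated 5 hr at 37 C, then exposed to compounds for 24 hr at 37 C in complete medium. Intracellular ATP was measured by CellTiter-Glo luminescence; AC50 from Hill fits.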

[10] = Cell Viability - LYMP2-025 (AID 976)
Outline: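 Human lymphoblastoid LYMP2-025 cells (2500/well) were pre-incubated 5 hr at 37 C, then treated with compounds for 24 hr at 37 C in complete medium. Viability was read as intracellular ATP by CellTiter-Glo luminescence; AC50 from Hill fits.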

[11] = Cell Viability - LYMP2-007 (AID 979);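 also: cells exposed to compound for 24 h before reading; nearly all actives have a fitted effect of over 60% in size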
Outline: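 Human lymphoblastoid cells (2500/well) were plated in complete medium, incubated 5 hr at 37 C, then exposed to compounds for 24 hr at 37 C. Intracellular ATP was read by CellTiter-Glo luminescence after 30 min at room temperature; AC50 from Hill fits.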

[12] = Cell Viability - LYMP2-008 (AID 980); also: nearly all actives have a fitted effect of over 60% in size
Outline: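 Human lymphoblastoid cells (2500/well) were plated, held 5 hr at 37 C, then exposed to compounds for 24 hr at 37 C in complete medium. Intracellular ATP was read by CellTiter-Glo luminescence; AC50 from Hill-fitted concentration-response.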

[13] = Cell Viability - LYMP2-012 (AID 982);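 also: cellular ATP by luciferase luminescence where a drop means cytotoxicity; cells exposed to compound for one day before reading; nearly all actives have a fitted effect of over 55% in size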
[14] = Cell Viability - LYMP2-014 (AID 983); also: nearly all actives have a fitted effect of over 50% in size
Outline: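 Human lymphoblastoid cells (2500/well) were pre-incubated 5 hr at 37 C, then exposed to compounds in complete medium for 24 hr at 37 C. Intracellular ATP was read by CellTiter-Glo luminescence after 30 min at room temperature; AC50 from Hill fits.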

[15] = Cell Viability - LYMP2-018 (AID 985);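 also: compound exposure lasted 24 hr at 37 °C; nearly all actives have a fitted effect of over 50% in size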
Outline: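 Human lymphoblastoid cells (2500/well) were pre-incubated 5 hr at 37 C, then exposed to compounds for 24 hr at 37 C in complete medium. Viability was read as intracellular ATP by CellTiter-Glo luminescence; AC50 values came from Hill-equation fits.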

[16] = Cell Viability - LYMP1-002 - Assay at 40 hr (AID 994); also: nearly all actives have a fitted effect of over 60% in size
Outline: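 Human lymphoblastoid cells, 2500/well in complete medium, were preincubated 5 hr at 37 C, then exposed to compounds for 40 hr at 37 C. Intracellular ATP was read by CellTiter-Glo luminescence after 30 min at room temperature; AC50 from Hill-equation fits.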

[17] = qHTS assay for small molecule agonists of retinoid X receptor alpha signaling (AID 588544; calls by dose curve); conditions: HEK293T RXRa-UAS-bla, beta-lactamase reporter, 18 h; 530 nm emission
[18] = molecular target: Retinoic acid receptor RXR-alpha (Homo sapiens) (UniProt P19793); assay: as above
[19] = qHTS assay for small molecule antagonists of retinoid X receptor alpha signaling (AID 588546); conditions: HEK293T RXRa-UAS-bla, beta-lactamase ratio, antagonist mode; measured here: W530 green channel, cytotoxicity proxy;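 also: cells stimulated with 9-cis-retinoic acid as agonist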
Outline: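 Beta-lactamase reporter inhibition, read as CCF4 fluorescence ratio (ex 405, em 460/530 nm) after 2 h at RT. HEK293T UAS-bla cells, 2500/well, were stimulated with 9-cis-RA at 500 or 100 nM final alongside test compound for 18 h at 37 C.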

[20] = qHTS assay for small molecule antagonists of the retinoid-related orphan receptor gamma (ROR-gamma) signaling pathway - cell viability counter screen (AID 720652; active = well fitted curve in the direction sought with a large enough effect in the repeat runs; an effect the other way counts as inactive or inconclusive;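 also: CHO reporter cells with doxycycline-induced ROR-gamma expression; compound exposure lasted 16 hr before ATP read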)
Outline: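 Counter screen in CHO cells carrying TET-inducible ROR-gamma and an ROR response element-luciferase reporter; cells plated 5 hr, compound pinned, doxycycline added, then 16 hr at 37 C. Viability read as intracellular ATP by CellTiter-Glo luminescence.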

Chain of Retinoic acid receptor RXR-alpha (Homo sapiens) (P19793 whole entry, looked up): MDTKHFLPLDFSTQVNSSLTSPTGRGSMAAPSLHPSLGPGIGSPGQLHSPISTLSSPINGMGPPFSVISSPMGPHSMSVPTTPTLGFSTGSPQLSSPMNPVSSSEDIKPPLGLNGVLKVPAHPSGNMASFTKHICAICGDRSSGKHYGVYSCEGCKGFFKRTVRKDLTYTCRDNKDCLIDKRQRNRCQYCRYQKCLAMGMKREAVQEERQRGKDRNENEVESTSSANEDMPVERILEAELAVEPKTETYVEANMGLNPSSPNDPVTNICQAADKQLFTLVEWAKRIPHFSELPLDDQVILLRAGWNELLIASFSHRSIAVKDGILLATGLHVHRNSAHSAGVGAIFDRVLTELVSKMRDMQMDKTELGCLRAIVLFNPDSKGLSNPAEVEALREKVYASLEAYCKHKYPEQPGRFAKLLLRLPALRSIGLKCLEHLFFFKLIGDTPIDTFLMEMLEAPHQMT

| SMILES | Potency [1] | caspase-3 activation [2] | outcome [3] | outcome [4] | Potency [5] | Potency [6] | Potency [7] | Potency [8] | Potency [9] | Potency [10] | Potency [11] | Potency [12] | Potency [13] | Potency [14] | Potency [15] | Potency [16] | max response [17] | outcome [18] | max response [19] | Potency [20] |
| --- | --- | --- | --- | --- | --- | --- | --- | --- | --- | --- | --- | --- | --- | --- | --- | --- | --- | --- | --- | --- |
| C1CC2OC2CC1C1CO1 (configuration not stated) | inactive | -1.28% (inactive) | inactive | inactive | inactive | inactive | inactive | inactive | inactive | inactive | inactive | inactive | inactive | inactive | inactive | inactive | -2.62% | inactive | -7.13% and -27.8% | inactive |
| O=[N+]([O-])c1ccccc1-c1ccccc1 | inactive | 0.923% (inactive) | inactive | inactive | inactive | inactive | – | inactive | inactive | inactive | inactive | inactive | inactive | inactive | inactive | inactive | -6.95% | inactive | -2.63% | inactive |
| ClCCOCCCl | inactive | -0.264% (inactive) | inactive | inactive | inactive | inactive | inactive | inactive | inactive | inactive | inactive | inactive | inactive | inactive | inactive | inactive | 0.666% | inactive | 8.9% | inactive |
| CCCCCc1cc(O)cc(O)c1 | inactive | 1.33% (inactive) | inactive | inactive | inactive | inactive | inactive | inactive | inactive | inactive | inactive | inactive | inactive | inactive | inactive | inactive | 0.917% | inactive | -2.02% | – |
| CC(C)CC(C)N (configuration not stated) | inactive | 1.95% (inactive) | inactive | inactive | inactive | inactive | inactive | inactive | inactive | inactive | inactive | inactive | inactive | inactive | inactive | inactive | -12.2% | inactive | -2.75% | inactive |
| Cc1cc(Cl)ccc1O | inactive | 4.09% (inactive) | inactive | inactive | inactive | inactive | inactive | inactive | inactive | inactive | inactive | inactive | inactive | inactive | inactive | inactive | -4.59% | inactive | -5.47% | inactive |
| C[N+](=O)[O-] | inactive | 0.536% (inactive) | inactive | inactive | inactive | inactive | inactive | inactive | inactive | inactive | inactive | inactive | inactive | inactive | inactive | inactive | -4.73% | inactive | -7.25% | inactive |
| CC(=O)NNc1ccccc1 | inactive | 1.53% (inactive) | inactive | inactive | inactive | inactive | inactive | inactive | inactive | inactive | inactive | inactive | inactive | inactive | inactive | inactive | – | – | -2.14% | inactive |
| CN(C)N=O | inactive | 0.809% (inactive) | inactive | inactive | inactive | – | inactive | inactive | inactive | inactive | inactive | inactive | inactive | inactive | inactive | inactive | -8.99% | inactive | 1.95% | inactive |
| FC(Cl)(Cl)Cl | inactive | -0.152% (inactive) | inactive | inactive | inactive | inactive | inactive | inactive | inactive | inactive | inactive | inactive | inactive | inactive | inactive | inactive | -11.5% | inactive | -8.6% | inactive |
| O=[N+]([O-])c1cc(Cl)c(Cl)cc1Cl | inactive | 2.39% (inactive) | inactive | inactive | inactive | inactive | inactive | inactive | inactive | inactive | inactive | inactive | – | inactive | inactive | inactive | 10.7% | inactive | 2.5% | inactive |
| Cc1ccc(N)cc1C | inactive | 0.158% (inactive) | inactive | inactive | inactive | inactive | inactive | inactive | inactive | inactive | inactive | inactive | inactive | inactive | inactive | inactive | -0.563% | inactive | -3.11% | inactive |
| O=[N+]([O-])c1ccc(Cl)c(Cl)c1Cl | inactive | -0.417% (inactive) | inactive | inactive | inactive | inactive | inactive | inactive | inactive | inactive | inactive | inactive | inactive | inactive | inactive | inactive | 3.54% | inactive | -8.55% | inactive |
| Nc1ccc(Cc2ccc(N)cc2)cc1 | inactive | 2.26% (inactive) | inactive | inactive | inactive | inactive | inactive | inactive | inactive | inactive | inactive | inactive | – | inactive | inactive | inactive | 7.13% | inactive | -3.16% and 6.7% | inactive |
| ClC(Cl)C(Cl)Cl | inactive | 1.02% (inactive) | inactive | inactive | inactive | inactive | inactive | inactive | inactive | inactive | inactive | inactive | inactive | inactive | inactive | inactive | -4.19% | inactive | -2.39% | inactive |
| O=[N+]([O-])c1ccc2c3c(cccc13)CC2 | – | 0.699% (inactive) | inactive | inactive | inactive | inactive | inactive | inactive | inactive | inactive | inactive | inactive | inactive | inactive | inactive | inactive | 20.4% and -8.69% | inactive | -3.8% and -0.996% | inactive |
